The results in this text go back to PubChem BioAssay (NCI).

The structures appear in SMILES notation. The panel holds about 83,000 compounds, 20% with a hit somewhere; the sample as a whole holds those more often.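 A percent growth of 40 corresponds to 60% growth inhibition; 0 means no net growth; -100 means all cells died. Active threshold: below 10.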 Unmarked numbers belong to inactive results. Active and inactive are the calls of the source.

Test systems include SR leukemia; RPMI-8226 leukemia; OVCAR-8 ovarian; OVCAR-5 ovarian; OVCAR-4 ovarian; SK-OV-3 ovarian; OVCAR-3 ovarian; HS 578T breast; NCI/ADR-RES ovarian; T-47D breast; BT-549 breast; MDA-MB-435 melanoma; SW-620 colon; MCF7 breast; HCT-116 colon; HCC-2998 colon; KM12 colon; IGROV1 ovarian.
Holding throughout (test): NCI-60 one-dose screen, 48 h (100 = growth as untreated, 0 = no growth, -100 = all killed)
Common to all, as to details: 10 µM unless noted

`C=CCn1c(SCC(=O)Nc2ccc(C(=O)/C=C/c3cc(OC)c(OC)c(OC)c3)cc2)nnc1-c1c[nH]c2ccccc12`: the growth in the experiment with SR leukemia was 1.35% (active); with RPMI-8226 leukemia, -35.2% (active); in the experiment on OVCAR-8 ovarian, 37.8%; in the experiment with OVCAR-5 ovarian it was 32.1%; with OVCAR-4 ovarian it was 59.4%; with SK-OV-3 ovarian it was 75.3%. The growth in the experiment on OVCAR-3 ovarian was 6.15% (active); with HS 578T breast, 38.8%; with NCI/ADR-RES ovarian it was 88.9%; in the experiment with T-47D breast it was 49%; in the experiment with BT-549 breast it was 47.2%; in the experiment with MDA-MB-435 melanoma, 5.25% (active). For the same compound, the growth was -0.994% (active) with SW-620 colon; -30.8% (active) in the experiment with MCF7 breast; -66.1% (active) in the experiment on HCT-116 colon; -28% (active) in the experiment with HCC-2998 colon; 30.4% in the experiment on KM12 colon.

With `CC[C@@H](CO)Nc1ccc2ncc(C#Cc3cncc(C(=O)Nc4ccc(CN5CCN(C)CC5)c(C(F)(F)F)c4)c3)n2n1`, the growth is -24.4% (active) in the experiment with SR leukemia; -34.5% (active) in the experiment with RPMI-8226 leukemia; -57.6% (active) in the experiment with OVCAR-8 ovarian; -14% (active) in the experiment on OVCAR-5 ovarian; -40% (active) in the experiment on SK-OV-3 ovarian; -25.4% (active) in the experiment with IGROV1 ovarian. For the same compound, the growth with HS 578T breast is -41.5% (active); in the experiment with NCI/ADR-RES ovarian, 55.1%; in the experiment on T-47D breast, -75.8% (active); in the experiment on BT-549 breast it was -91.7% (active); in the experiment with MDA-MB-435 melanoma it was -88% (active); with SW-620 colon, -44.8% (active). Further, the growth in the experiment with MCF7 breast was -69.6% (active); with HCT-116 colon, -92.5% (active); in the experiment with HCC-2998 colon it was -43.2% (active); in the experiment on KM12 colon, -34.1% (active).

Turning to `COc1ccc(C(=O)Nc2ncc(Cc3ccccc3Cl)s2)cc1`, the growth in the experiment on SR leukemia was 16.4%; with RPMI-8226 leukemia, 22.2%; with OVCAR-8 ovarian, 12.3%; in the experiment on OVCAR-5 ovarian it was 36.5%; in the experiment with OVCAR-4 ovarian it was 62.1%; with SK-OV-3 ovarian, 29%. Moreover, the growth was 8.76% (active) in the experiment with HS 578T breast; 5.87% (active) in the experiment on NCI/ADR-RES ovarian; 34.3% with T-47D breast; 54.8% with BT-549 breast; -5.1% (active) with MDA-MB-435 melanoma; 25.3% with SW-620 colon. The growth in the experiment on MCF7 breast is 14.3%; with HCT-116 colon it was 7.77% (active); in the experiment with KM12 colon, 9.41% (active).

`NC(N)=Nc1ccc(Oc2cccc(Oc3ccc(Cl)c(C(F)(F)F)c3)c2)cn1`: the growth in the experiment with SR leukemia was -58.9% (active); in the experiment with RPMI-8226 leukemia it was -49.5% (active); in the experiment with OVCAR-8 ovarian, -50.8% (active); in the experiment on OVCAR-5 ovarian it was -74.5% (active); with OVCAR-4 ovarian it was -76.8% (active); in the experiment with SK-OV-3 ovarian, 75.8%. Further, the growth is 79.8% with HS 578T breast; -6.8% (active) with NCI/ADR-RES ovarian; 8.88% (active) in the experiment on T-47D breast; -86.8% (active) in the experiment with MDA-MB-435 melanoma; -76.7% (active) with SW-620 colon; -70.6% (active) with MCF7 breast. The growth in the experiment on HCT-116 colon is -91.5% (active); in the experiment with HCC-2998 colon, -80.6% (active); in the experiment on KM12 colon, -89.6% (active).

As to `N#Cc1c(Nc2ccccc2)nn2c(-c3ccc([N+](=O)[O-])cc3)ccnc12`, the growth in the experiment with SR leukemia is 103%; with RPMI-8226 leukemia, 94.1%; with OVCAR-8 ovarian, 99.9%; in the experiment with OVCAR-5 ovarian, 99.6%; in the experiment on SK-OV-3 ovarian, 111%; in the experiment with IGROV1 ovarian it was 100%. Besides, the growth in the experiment on HS 578T breast was 102%; with NCI/ADR-RES ovarian it was 101%; in the experiment with T-47D breast it was 110%; in the experiment on BT-549 breast, 99.5%; in the experiment on MDA-MB-435 melanoma, 97.4%; in the experiment with SW-620 colon it was 103%. The growth is 93.2% with MCF7 breast, 99.3% in the experiment with HCT-116 colon, 106% in the experiment on HCC-2998 colon and 102% with KM12 colon.

Take `CN1c2ccccc2Sc2cc(C=C(C#N)C#N)ccc21`: the growth in the experiment on SR leukemia was 105%; in the experiment on RPMI-8226 leukemia, 103%; with OVCAR-8 ovarian it was 94.4%; in the experiment on OVCAR-5 ovarian, 38%; with OVCAR-4 ovarian, 105%; with IGROV1 ovarian, 75.6%. The growth is 106% with OVCAR-3 ovarian; 89.3% with HS 578T breast; 89.7% in the experiment with NCI/ADR-RES ovarian; 92.6% in the experiment on T-47D breast; 110% in the experiment with BT-549 breast; 103% in the experiment with MDA-MB-435 melanoma. Moreover, the growth is 90.9% with SW-620 colon; 54.6% in the experiment on MCF7 breast; 105% in the experiment on HCT-116 colon; 97.3% in the experiment on HCC-2998 colon; 103% in the experiment with KM12 colon.

Take `CCOC(=O)C(=O)CC(=O)N1C(=S)NC(=O)C1CC(C)C` (stereo not given): the growth is 112% with SR leukemia; 107% with RPMI-8226 leukemia; 101% in the experiment with OVCAR-8 ovarian; 98.5% in the experiment with OVCAR-5 ovarian; 122% in the experiment on SK-OV-3 ovarian; 97.5% in the experiment on IGROV1 ovarian. In addition, the growth was 112% with OVCAR-3 ovarian; 111% in the experiment with HS 578T breast; 95.3% in the experiment with NCI/ADR-RES ovarian; 109% in the experiment with T-47D breast; 87.5% in the experiment on BT-549 breast; 99.9% with MDA-MB-435 melanoma. For the same compound, the growth is 106% with SW-620 colon; 95.8% in the experiment with MCF7 breast; 95.4% with HCT-116 colon; 97.8% in the experiment with HCC-2998 colon; 98.8% in the experiment with KM12 colon.

As to `COc1cc(-c2nc(SC(C)C)n(C(C)C)c(=O)c2C#N)ccc1OCc1ccccc1`, the growth is 39.9% with SR leukemia; 78.4% in the experiment on RPMI-8226 leukemia; 77% in the experiment on OVCAR-8 ovarian; 93.2% with OVCAR-5 ovarian; 103% in the experiment with SK-OV-3 ovarian; 67.1% with IGROV1 ovarian. Also, the growth in the experiment with HS 578T breast was 70.1%; with NCI/ADR-RES ovarian, 76%; with T-47D breast, 52.6%; in the experiment with BT-549 breast it was 93.8%; in the experiment with MDA-MB-435 melanoma, 85%; with SW-620 colon it was 52.4%. In addition, the growth in the experiment with MCF7 breast was 75.3%; in the experiment on HCT-116 colon, 42.9%; in the experiment with HCC-2998 colon, 87.6%; with KM12 colon, 95.1%.

As to `COc1ccc(S(=O)(=O)NCCCNc2nccc(-c3cn(C(C)(C)C)nc3-c3ccc(Cl)c(OC)c3)n2)cc1`, the growth in the experiment on SR leukemia was 48.8%; with RPMI-8226 leukemia it was 84.7%; with OVCAR-8 ovarian, 87.9%; with OVCAR-5 ovarian it was 90.3%; in the experiment with SK-OV-3 ovarian it was 103%; in the experiment on IGROV1 ovarian, 57.9%. For the same compound, the growth in the experiment on OVCAR-3 ovarian was 97.5%; with HS 578T breast it was 82.9%; in the experiment on NCI/ADR-RES ovarian, 87.8%; with T-47D breast it was 77.3%; in the experiment on MDA-MB-435 melanoma, 89.6%; with SW-620 colon it was 99.3%. Besides, the growth in the experiment with MCF7 breast is 82.4%; in the experiment with HCT-116 colon it was 66.6%; in the experiment on HCC-2998 colon it was 124%; in the experiment on KM12 colon, 93%.
